The values that follow come from PubChem BioAssay AID602325 (NMMLSC, 2012).

This experiment concerns Botulinum neurotoxin type A light chain protease [Clostridium botulinum A str. ATCC 3502]. Nature of the experiment: BoNT/A light chain protease inhibitors, confirmation, biochemical, flow cytometry, cherry pick 2 (AID 602325). As to conditions: multiplex microsphere protease cleavage assay, at 10 µM, hits give high values. (Flow cytometry measures light scatter and fluorescence of single cells or particles in a stream.)

Structures are written as SMILES. The list shows a part of the results. A number with no mark means an inactive call. Active and inactive are the calls of the source. Cut-off read from the data, not from the text of the source: active = inhibition above about 24%; inactive = the rest.

Usually inhibition stands for the relative decrease from the control value, in per cent. For `CCOc1ncccc1C(=O)OCC(=O)c1c[nH]c2ccccc12`, the inhibition is 9.5%.

Take `Cc1ccc(CNC(=O)c2cccc3c2C(=O)c2ccc(N4CCC(C)CC4)cc2S3(=O)=O)cc1`: the inhibition is 8.9%. The result for `O=C(CN1CCN(c2ccccc2O)CC1)NC(=O)NCc1ccccc1` reads 1.6%; that for `O=C(OCC(=O)c1c[nH]c2ccccc12)c1cccc(O)c1`, 1.5%; that for `CC(=O)OCCN(CCCn1c(-c2ccncc2)nc2ccccc21)c1nc(-c2ccc(C)cc2)cs1`, 1.8%. As to `COc1ccc(-c2cc3c(c4c2ccn4C)C2CCC3C2)cn1` (stereo not drawn), the inhibition is 25.2% (active). To `Cc1cc2ccccc2n1CCNC(=O)COc1ccc2ccccc2c1` belongs 5.2%; to `Cc1cc2cc(CNC(=O)c3ccc(S(=O)(=O)N4CCOCC4)cc3)ccc2[nH]1`, 3.8%.
